High-throughput results: PubChem, The Scripps Research Institute Molecular Screening Center
Rows were chosen to be rich in hits. Some 4.1% of all compounds tested hit in one or more screens of this group.
UHRF1 MBD2 ctr: human UHRF1 methylated DNA binding inhibitors; UHRF1 binding to methylated oligo, TR-FRET; inhibition, % at 4.4 µM; Q96T88; hit rate 0.75% among 370,000; in the data active means inhibition above about 21%;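 further: UHRF1 SRA domain binding a hemimethylated CpG hairpin DNA probe; 0% = median of test compound wells and 100% = reference inhibitor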
ABHD5-PLIN5 inh: ABHD5-PLIN5 protein interaction inhibition; Split G. princeps luciferase complementation, luminescence, 4 h; Q00G26+Q8WTS1; inhibition, % at 4 µM; AID 602281; hit rate 0.78% among 360,000;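 active means inhibition above the mean inhibition across every tested compound plus 3 SD, cut at about 22% in these data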;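 further: 0% = DMSO only wells and the 100% control is not disclosed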
rCAG RNA binder: binds r(CAG) RNA repeats; r(CAG) RNA repeat, TO-PRO-1 dye displacement fluorescence; inhibition, % at 3 µM; hit rate 1.3% among 370,000;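 active means inhibition above the plate cutoff, the mean of all test compounds on that plate plus 3 SD, cut at about 35% in these data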;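 further: 0% = DMSO alone and 100% = 100 µM mitoxantrone as full dye displacement; higher means more dye released from RNA so lower well fluorescence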
MBD2 DNA inh: blocks human MBD2 binding to methylated DNA | Q9UBB5 | TR-FRET, MBD2 binding to methylated oligonucleotide | inhibition, % at 4.4 µM | hit rate 0.31% among 370,000; in the data active means inhibition above about 13%
PRMT1 FP inh: blocks human protein arginine methyltransferase 1; Q99873; recombinant PRMT1, activity-based probe fluorescence polarization; inhibition, % at 2.79 µM; hit rate 1.3% among 370,000;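 active means inhibition above about 21% made by adding two undisclosed values, limit read from the data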
LEDGF integ inh: blocks HIV-1 LEDGF/p75-dependent DNA integration. TR-FRET IN-LEDGF/p75 DNA integration, Eu/Cy5. inhibition, % at 3.7 µM. hit rate 0.64% among 370,000. AID 743269;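 active means inhibition above the screen-wide mean plus 3 SD, cut at about 13% in these data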;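 further: signal is the Cy5 over europium emission ratio at 671 and 618 nm; 0% = plate median of compound wells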
ABHD5 PLIN5 conf: confirmation of human ABHD5-PLIN5 interaction inhibitors | biochemical ABHD5-PLIN5 interaction, luminescence | inhibition, % at 4 µM | hit rate 67% among 2,200 | shares compounds with ABHD5-PLIN5 inh; in the data active means inhibition above about 23%;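 further: 0% = DMSO vehicle wells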
HNF4 counter: HNF4 split-luciferase signal hit, counter-screen | hit rate 77% among 2,200 | HNF4 dimerization, luminescence, biochemical | inhibition, % at 4 µM | shares compounds with ABHD5-PLIN5 inh;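 active means mean inhibition across replicate wells exceeding the computed hit threshold, cut at about 13% in these data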;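 further: light from luciferase halves that rejoin when HNF4 fusion proteins dimerize; 0% = DMSO only wells and the 100% control is not given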
Target sequence (P41235 whole entry, looked up, the tested form may be a part): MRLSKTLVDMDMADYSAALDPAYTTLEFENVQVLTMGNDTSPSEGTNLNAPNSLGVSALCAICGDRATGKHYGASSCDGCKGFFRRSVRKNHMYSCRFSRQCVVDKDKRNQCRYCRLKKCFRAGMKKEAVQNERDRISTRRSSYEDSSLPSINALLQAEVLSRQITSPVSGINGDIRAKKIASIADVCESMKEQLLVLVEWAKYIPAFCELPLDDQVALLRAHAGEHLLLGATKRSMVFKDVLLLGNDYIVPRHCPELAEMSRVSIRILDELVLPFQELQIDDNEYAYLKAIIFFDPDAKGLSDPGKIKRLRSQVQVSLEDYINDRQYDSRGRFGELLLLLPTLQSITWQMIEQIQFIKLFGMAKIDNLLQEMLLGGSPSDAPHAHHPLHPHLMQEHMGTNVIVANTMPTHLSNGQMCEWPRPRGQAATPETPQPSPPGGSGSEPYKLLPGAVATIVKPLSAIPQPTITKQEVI
PRMT1 confirm: confirmation of human PRMT1 inhibitors; shares compounds with PRMT1 FP inh; inhibition, % at 2.79 µM; recombinant His-PRMT1, activity-based probe fluorescence polarization; hit rate 42% among 3,300;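 active means mean inhibition across replicates above the hit cutoff derived for the earlier primary screen, cut at about 22% in these data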
Active calls of the source: *; / = no result given.

SMILES	UHRF1 MBD2 ctr	ABHD5-PLIN5 inh	rCAG RNA binder	MBD2 DNA inh	PRMT1 FP inh	LEDGF integ inh	ABHD5 PLIN5 conf	HNF4 counter	PRMT1 confirm
COc1ccc(NC(=O)[C@@]2(CC(=O)O)CC(/C=C/c3ccccc3)=NO2)cc1	6	3	11	2	2	-1	/	/	/
C#CCN(Cc1cccc(F)c1)C(=O)c1nnc2c3cc(F)ccc3n(S(=O)(=O)c3ccc(OC)cc3)c2n1	-1	/	8	-1	-2	1	/	/	/
CC(CCN1CCC(C(O)(c2ccccc2)c2ccccc2)CC1)Oc1ccc(C#N)c(F)c1 (configuration not stated)	0	/	4	-1	0	-3	/	/	/
COc1ccc(/C=C2/CCC(CN3CCOCC3)C2=O)cc1 (configuration not stated)	-2	69*	7	2	53*	2	100*	107*	61*
CCOC(=O)c1nc(S(C)(=O)=O)ncc1N1CCOCC1	1	14	-3	-2	2	-4	/	/	/
C=CCn1cccc(/C=C/C(=O)c2ccc(C(C)(C)C)cc2)c1=S	4	46*	6	4	27*	-3	75*	90*	1
Brc1ccc2nc(-c3ccc(CN4CCC5(CC4)CNc4ccccc45)cc3)c(-c3ccccc3)nc2c1	0	/	12	5	-2	-5	/	/	/
O=[N+]([O-])c1c(Nc2cccc(O)c2)cc(Cl)c2nonc12	-7	52*	9	-12	60*	1	71*	95*	58*
CN(C)CC1CC/C(=C\c2ccc(O)cc2)C1=O (configuration not stated)	-5	92*	3	2	53*	2	93*	107*	45*
COc1ccccc1CCn1cnc(-c2ccccc2F)c1CC(C)C	-1	/	-1	8	9	-1	/	/	/
CCOC(=O)CNc1nnc(SCC(=O)OCC)[nH]c1=O	-2	26*	6	-6	59*	0	41*	83*	54*
O=C(O)/C=C/C(=O)c1ccc2c(c1)NC(=O)CO2	1	90*	-2	2	35*	1	91*	105*	47*
O=C1C=CC(=O)N1c1ccc2c(c1)Cc1cc(F)ccc1-2	-1	26*	2	3	87*	-3	42*	71*	83*
Nc1ccccc1SC(CC(=O)c1ccccc1)c1ccc([N+](=O)[O-])cc1 (configuration not stated)	9	71*	8	-5	83*	1	70*	85*	61*
CN1OC[C@@H]2CN[C@H](c3ccc(N4CCCCC4)cc3)C[C@@H]21	7	/	4	2	0	-1	/	/	/
C[C@@H]1CN([C@H](C)CO)C(=O)CCCn2nncc2CO[C@@H]1CN(C)C(=O)Nc1ccccc1	2	/	3	-5	0	-3	/	/	/
O=C(CN1C(=O)NC2(CCCCCCC2)C1=O)NCc1ccccc1Cl	0	1	1	2	3	-1	/	/	/
O=c1c(-c2ccco2)nc2ccccc2n1C(c1ccccn1)c1nc2ccccc2[nH]1 (configuration not stated)	-4	37*	24	-8	57*	13	33*	59*	12
O=C(O)Cc1sc(N/N=C\c2ccncc2)nc1-c1ccccc1	-5	24*	20	-3	41*	3	15	45*	10
O=C(Cn1sc2ccccc2c1=O)Nc1ccccc1	0	64*	1	-4	87*	-3	81*	116*	89*
CC(C)N1CCC(N2CCN(Cc3ccc4nonc4c3)CC2CCO)CC1 (configuration not stated)	-2	7	2	0	-1	1	/	/	/
COCCN1CCCc2nc(-c3ccc(Br)cc3)ccc21	-3	/	5	-4	-1	0	/	/	/
Nc1ccccc1SC(CC(=O)c1ccccc1)c1cccc([N+](=O)[O-])c1 (configuration not stated)	19	76*	10	10	86*	3	39*	100*	57*
C/C(=N\OCc1ccc(C#N)cc1)c1ccc(S(=O)(=O)N(C)C)cc1	0	4	4	-2	2	-4	/	/	/
CCCCc1c(-c2ccccc2OC)ncn1C1CCCCC1	-1	/	-1	1	-4	1	/	/	/
SMILES	UHRF1 MBD2 ctr	ABHD5-PLIN5 inh	rCAG RNA binder	MBD2 DNA inh	PRMT1 FP inh	LEDGF integ inh	ABHD5 PLIN5 conf	HNF4 counter	PRMT1 confirm
Nc1[nH]n(-c2ccccc2)c(=O)c1N=Nc1ccc(F)cc1	-9	/	5	-10	1	-1	/	/	/
Cc1sc(C(C2C(=O)CC(C)(C)CC2=O)C2C(=O)CC(C)(C)CC2=O)cc1[N+](=O)[O-]	-1	56*	18	1	26*	5	92*	89*	45*
COc1ccccc1NS(=O)(=O)c1cc(NC(=O)C2=NNC(=O)CC2)ccc1C	0	2	6	4	4	-1	/	/	/
Cc1ccc(/C=C/C(=O)Nc2ccc(S(N)(=O)=O)cc2)o1	2	36*	17	9	76*	0	64*	81*	81*
COC(=O)CC[C@@H](/C=C/C(=O)OC(C)(C)C)Sc1ccc(C(C)(C)C)cc1	-2	/	3	0	2	-2	/	/	/
COC(=O)C(CC(=O)c1ccc(C)cc1)n1nc(C)cc1C (configuration not stated)	2	9	-9	-2	9	2	/	/	/
O=C(CCN1CCc2ccccc2C(c2ccccc2)C1)c1ccc2c(c1)OCCO2 (configuration not stated)	0	26*	2	-5	38*	2	23*	86*	20
COc1ccc(Br)cc1C(=O)Nc1ccc(NC(=O)c2ccco2)cc1	3	4	5	2	-2	1	/	/	/
C=CCn1c(SCC(=O)NCC2CCCO2)nc2scc(-c3ccco3)c2c1=O (configuration not stated)	-3	34*	14	4	26*	3	34*	82*	5
COC(=O)C1CN(CCO)CCS(=O)(=O)N1Cc1cccc(Cl)c1 (configuration not stated)	-2	/	0	2	-3	-1	/	/	/
CCCCCCCCN1C(=O)[C@@H](CC(=O)NCC2CCCCC2)C[C@@]2(C(=O)OC)C1=C[C@H](COCc1ccccc1)O[C@@H]2C	0	/	11	-4	-1	-4	/	/	/
CC(=O)NS(=O)(=O)c1ccc(NC(=O)/C=C/c2ccc(C)o2)cc1	11	28*	6	2	27*	8	50*	62*	77*
